The source of these data is PubChem BioAssay (NCI).

Several values for one entry are separate records, joined by “and”; a condition that tells them apart may be missing. Identical values can stand only once. The panel holds about 83,000 compounds, 20% with a hit somewhere; the sample as a whole holds those more often.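 Compound tested at a single concentration for 48 hours in 96-well plates; a percent growth value below 10 was scored as active.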 Activity calls are given as the source filed them.

The first experiment has as its system SNB-19 CNS. The experiment in a line: NCI-60 one-dose screen, 48 h (100 = growth as untreated, 0 = no growth, -100 = all killed). To be noted: 10 µM unless noted.
As to `CCN(CC)C(=S)SSC(=S)N(CC)CC`, the growth was 85.4% (inactive) and 97% (inactive).

With `Nc1nc(SC/C=C/CCl)c2[nH]cnc2n1`, the growth was 107% (inactive) and 102% (inactive). On to `CC1CCCC(=O)O1` (configuration not stated), for which the growth was 111% (inactive). For `c1ccc(NCc2ccc3c(c2)OCO3)cc1`, the growth was 99% (inactive). In the case of `CN(Cc1ccccc1)Cc1ccccc1`, the growth is 106% (inactive). The same measure, in the same setting: as for `O=[N+]([O-])c1ccc(N/N=C\c2cc(Br)ccc2O)nc1`, the figure is 29.2% (inactive) and 28.4% (inactive); as for `O=C(Nc1ccc(Br)cc1)c1cc(Br)ccc1O`, 22.1% (inactive) and 23.1% (inactive); as for `CN(C)c1ccc(C(=C2C=CC(=[N+](C)C)C=C2)c2ccccc2Cl)cc1`, -96.9% (active) and -95.6% (active). Same read-out and setting: as for `O=C(Cc1cccc2ccccc12)N/N=C/c1ccc2c(c1)CCC2`, the figure is 92.1% (inactive); as for `O=C(O)C1C2C=CC(C2)C1C(=O)O` (configuration not stated), 99.2% (inactive) and 51.6% (inactive) and 113% (inactive); as for `COc1cc(C(=O)c2ccc3c(c2)OCO3)cc(OC)c1OC`, 35.9% (inactive) and 43.1% (inactive). Same read-out and setting: as for `O=C(CCc1ccc(O)cc1)N/N=C/c1cc(Br)ccc1O`, the figure is 69.6% (inactive); as for `CC(=O)Oc1cc(C(=O)O)cc(OC(C)=O)c1OC(C)=O`, 93.4% (inactive) and 108% (inactive).

For `Cn1c(=O)c2[nH]c(CCCCCCCCc3nc4ccccc4[nH]3)nc2n(C)c1=O`, the growth is 66.9% (inactive) and 65.4% (inactive).

Take `O=C1c2ccccc2C(=O)N1/N=C/c1ccc2c(c1)OCO2`: the growth is 93% (inactive). Same read-out and setting: as for `S=C1SCN(Cc2ccccc2)CN1Cc1ccccc1`, the figure is 96.4% (inactive). With `Cc1ccc(-c2noc(CC(=O)c3ccc([N+](=O)[O-])cc3)n2)cc1`, the growth is 106% (inactive). On the same count and under the same terms, as for `Oc1ccc(/C=C/c2ccccc2)cc1`, the figure is 84.1% (inactive) and 91.2% (inactive); as for `CC(=O)C(/C=N/C(N)=O)=C(/C)O`, 103% (inactive); as for `COC(=O)c1nc(N)nc(C(=O)OC)c1C(=O)c1ccc(OC)cc1`, 98.1% (inactive) and 69.9% (inactive). The same measure, in the same setting: as for `Cc1cc(O)c2c(c1)C(=O)c1cc(O)cc(O)c1C2=O`, the figure is 82.5% (inactive) and 94.2% (inactive). As to `C#CCN(C)Cc1ccccc1`, the growth was 102% (inactive). Regarding `CCN(CC)CCCC(C)Nc1ccnc2cc(Oc3ccccc3)ccc12` (configuration not stated), the growth was 83.5% (inactive) and 94.5% (inactive). As to `COc1ccccc1NC(=O)OCC#CCOC(=O)Nc1ccccc1OC`, the growth is 104% (inactive) and 88.7% (inactive). Take `Cc1cc(O)c(C(C)C)cc1S(=O)(=O)O` (tested in a mixture with another compound): the growth was 103% (inactive) and 35.4% (inactive) and 100% (inactive). Same read-out and setting: as for `Oc1c(CN2CCCCC2)ccc2cccnc12`, the figure is 65.9% (inactive) and 74.1% (inactive). On the same count and under the same terms, as for `NS(=O)(=O)c1cc2c(cc1Cl)NC(C(Cl)Cl)NS2(=O)=O` (configuration not stated), the figure is 104% (inactive) and 105% (inactive); as for `COc1cc2nc(N3CCN(C(=O)C4COc5ccccc5O4)CC3)nc(N)c2cc1OC` (configuration not stated), 99.7% (inactive) and 96% (inactive) and 101% (inactive).

In the next experiment the test system is U251 CNS. Described as above. Particulars: 10 µM unless noted.
Regarding `O=C(O)C1(C(=O)O)CCC1.[NH2-].[NH2-].[Pt+2]`, the growth is 102% (inactive) and 94.1% (inactive).

With `CC1(C)[C@@H](OC(=O)CCC(=O)O)CC[C@]2(C)[C@H]3C(=O)C=C4[C@@H]5C[C@@](C)(C(=O)O)CC[C@]5(C)CC[C@@]4(C)[C@]3(C)CC[C@@H]12`, the growth was 110% (inactive) and -91.2% (active). As for `CCNC(=O)Nc1ccc(-c2nc3c(c(N4CCOC[C@@H]4C)n2)CCN(C2COC2)C3)cc1`, the growth is 55.9% (inactive) and 7.52% (active).

Take `O=C1C2=C(C(=O)c3ccccc31)C(O)(S(=O)(=O)O)C(O)(S(=O)(=O)O)C1N=CC=CC21` (configuration not stated): the growth is 30.3% (inactive) and 18.7% (inactive).

`COc1ccc2c(=O)cc(-c3ccccc3)[nH]c2c1`: the growth is 12.2% (inactive) and 15.6% (inactive).

For `COc1cc(Nc2nc3ccccc3nc2NS(=O)(=O)c2ccc(NC(=O)c3ccc(C)c(OC)c3)cc2)cc(OC)c1`, the growth was 55.4% (inactive) and 21.5% (inactive). On the same count and under the same terms, as for `COc1cc(-c2nccc3cc4c(cc23)OCO4)cc(OC)c1OC`, the figure is 40.6% (inactive) and 24.1% (inactive); as for `CCN(CC)CCC(CNc1ccnc2cc(Cl)ccc12)c1ccc(OC)cc1` (configuration not stated), 58.5% (inactive) and 50.6% (inactive); as for `CC(=O)Nc1ccc(O)cc1`, 102% (inactive) and 106% (inactive) and 107% (inactive).

`c1ccc2c(CC3=NCCN3)cccc2c1`: the growth was 94.6% (inactive) and 100% (inactive).

Turning to `Cc1nn(-c2ccc(Cl)cc2)c2ncnc(N/N=C/c3ccccc3O)c12`, the growth was 13% (inactive) and 11.8% (inactive). Same read-out and setting: as for `CCN(CC)C(=S)SSC(=S)N(CC)CC`, the figure is 58.5% (inactive) and 100% (inactive). On the same count and under the same terms, as for `Nc1nc(SC/C=C/CCl)c2[nH]cnc2n1`, the figure is 99.1% (inactive) and 98.1% (inactive). Still for that read-out and setting: as for `CC1CCCC(=O)O1` (configuration not stated), the figure is 102% (inactive) and 104% (inactive); as for `c1ccc(NCc2ccc3c(c2)OCO3)cc1`, 99.3% (inactive) and 93.3% (inactive); as for `CN(Cc1ccccc1)Cc1ccccc1`, 99% (inactive).

On to `O=[N+]([O-])c1ccc(N/N=C\c2cc(Br)ccc2O)nc1`, for which the growth is 16.6% (inactive) and 5.3% (active).

For the molecule `O=C(Nc1ccc(Br)cc1)c1cc(Br)ccc1O`, the growth is 15.4% (inactive) and 10.2% (inactive). With `CN(C)c1ccc(C(=C2C=CC(=[N+](C)C)C=C2)c2ccccc2Cl)cc1`, the growth was -58.3% (active) and -97.7% (active). The same measure, in the same setting: as for `O=C(Cc1cccc2ccccc12)N/N=C/c1ccc2c(c1)CCC2`, the figure is 69.9% (inactive). Take `O=C(O)C1C2C=CC(C2)C1C(=O)O` (configuration not stated): the growth is 105% (inactive) and 19.7% (inactive) and 98.8% (inactive). As to `COc1cc(C(=O)c2ccc3c(c2)OCO3)cc(OC)c1OC`, the growth was 24.1% (inactive) and 16.2% (inactive). In the case of `O=C(CCc1ccc(O)cc1)N/N=C/c1cc(Br)ccc1O`, the growth was 49.2% (inactive). Regarding `CC(=O)Oc1cc(C(=O)O)cc(OC(C)=O)c1OC(C)=O`, the growth was 93.1% (inactive) and 105% (inactive). Still for that read-out and setting: under `Cn1c(=O)c2[nH]c(CCCCCCCCc3nc4ccccc4[nH]3)nc2n(C)c1=O` stands 72.5% (inactive) and 80.2% (inactive); under `O=C1c2ccccc2C(=O)N1/N=C/c1ccc2c(c1)OCO2`, 99.8% (inactive). The same measure, in the same setting: under `S=C1SCN(Cc2ccccc2)CN1Cc1ccccc1` stands 80.2% (inactive); under `Cc1ccc(-c2noc(CC(=O)c3ccc([N+](=O)[O-])cc3)n2)cc1`, 96.8% (inactive); under `Oc1ccc(/C=C/c2ccccc2)cc1`, 67.7% (inactive) and 53.5% (inactive). The same measure, in the same setting: as for `CC(=O)C(/C=N/C(N)=O)=C(/C)O`, the figure is 99.6% (inactive); as for `COC(=O)c1nc(N)nc(C(=O)OC)c1C(=O)c1ccc(OC)cc1`, 106% (inactive) and 49.6% (inactive); as for `Cc1cc(O)c2c(c1)C(=O)c1cc(O)cc(O)c1C2=O`, 92.1% (inactive) and 88.1% (inactive). Consider `C#CCN(C)Cc1ccccc1`, for which the growth is 105% (inactive) and 101% (inactive). In the case of `CCN(CC)CCCC(C)Nc1ccnc2cc(Oc3ccccc3)ccc12` (configuration not stated), the growth was 56.5% (inactive) and 60.4% (inactive). Regarding `COc1ccccc1NC(=O)OCC#CCOC(=O)Nc1ccccc1OC`, the growth is 97.4% (inactive) and 96.4% (inactive).

Turning to `Cc1cc(O)c(C(C)C)cc1S(=O)(=O)O` (tested in a mixture with another compound), the growth is 90.3% (inactive) and 9.28% (active) and 102% (inactive). Still for that read-out and setting: as for `Oc1c(CN2CCCCC2)ccc2cccnc12`, the figure is 41.8% (inactive) and 38.7% (inactive); as for `NS(=O)(=O)c1cc2c(cc1Cl)NC(C(Cl)Cl)NS2(=O)=O` (configuration not stated), 86.5% (inactive) and 104% (inactive); as for `COc1cc2nc(N3CCN(C(=O)C4COc5ccccc5O4)CC3)nc(N)c2cc1OC` (configuration not stated), 91.8% (inactive) and 86.8% (inactive) and 99.1% (inactive).
